High-throughput results from PubChem BioAssay.
IDH1 R132H inh – human IDH1 R132H inhibition | IDH1-R132H enzyme, NADPH consumption, diaphorase/resazurin fluorescence | Potency, µM (doses to about 76.6 µM), for inactives: at the highest dose activity change, negative = inhibition, actives largely listed as inhibitors | hit rate 0.093% among 390,000 | AID 602179; further: potency means the concentration at half of the fitted maximal effect; on the % scale 0 is the no-effect control and ±100 the full control effect; nearly all actives have a fitted effect of over 65% in size
Target sequence (O75874 whole entry R132H, stated change not applied): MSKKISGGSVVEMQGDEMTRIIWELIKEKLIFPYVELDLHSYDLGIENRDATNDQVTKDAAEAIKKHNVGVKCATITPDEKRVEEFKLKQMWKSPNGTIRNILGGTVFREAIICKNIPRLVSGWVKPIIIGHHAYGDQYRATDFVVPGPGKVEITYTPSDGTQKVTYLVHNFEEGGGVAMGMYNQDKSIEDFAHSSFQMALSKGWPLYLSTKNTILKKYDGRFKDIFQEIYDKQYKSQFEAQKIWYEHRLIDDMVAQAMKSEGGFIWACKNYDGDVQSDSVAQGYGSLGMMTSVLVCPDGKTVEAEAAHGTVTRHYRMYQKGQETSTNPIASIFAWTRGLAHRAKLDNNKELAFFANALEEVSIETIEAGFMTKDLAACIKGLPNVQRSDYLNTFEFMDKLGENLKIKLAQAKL
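IDH1-R132H (0.5 ug/mL dispensed) in pH 7.5 Tris buffer was preincubated 30 min with compound, then given a substrate mix of 0.016 mM NADPH and 2 mM alpha-KG for 80 min at room temperature; remaining NADPH was read by diaphorase/resazurin fluorescence.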
rTrxR1 inhibitor – inhibitors of rat thioredoxin reductase 1 | Potency, µM (doses to about 114 µM), for inactives: top-dose activity change, negative = inhibition, usual class: inhibitors | AID 588453 | hit rate 1% among 390,000 | recombinant rTrxR1, NADPH fluorescence consumption, selenite substrate | O89049; further: potency means the concentration at half of the fitted maximal effect; on the % scale 0 is the no-effect control and ±100 the full control effect; nearly all actives have a fitted effect of over 65% in size
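Rat TrxR1 (90 nM in the dispensed reagent) was pre-reduced with 400 uM NADPH for 5 min at room temperature, then incubated with compound for 15 min. After 400 uM selenite was added, NADPH fluorescence (Ex 340/Em 450 nm) was followed for 8 min.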
TrxR1 substrate – substrates of rat thioredoxin reductase 1. hit rate 0.01% among 390,000. Potency, µM (highest dose often 114 µM), inactives show top-dose activity change, negative = substrate turnover. purified TrxR1 substrate turnover, NADPH consumption readout. O89049; further: potency means the concentration at half of the fitted maximal effect; on the % scale 0 is the no-effect control and ±100 the full control effect; nearly all actives have a fitted effect of over 50% in size
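Rat TrxR1, dispensed at 90 nM, was prereduced with 400 uM NADPH (final) for 5 min at ~22 deg C, then incubated with compound 15 min before 400 uM selenite. A first-read NADPH fluorescence drop versus no-compound background flagged substrates.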
VDR inhibitor – inhibitors of human vitamin D receptor | AID 504847 | hit rate 0.93% among 400,000 | Potency, µM, without a hit: max response, negative = inhibition, usual class: inhibitors | P11473 | VDR-SRC2-3 peptide fluorescence polarization, 2 h; further: potency means the concentration at half of the fitted maximal effect; on the % scale 0 is the no-effect control and ±100 the full control effect
Target sequence (P11473 whole entry, looked up): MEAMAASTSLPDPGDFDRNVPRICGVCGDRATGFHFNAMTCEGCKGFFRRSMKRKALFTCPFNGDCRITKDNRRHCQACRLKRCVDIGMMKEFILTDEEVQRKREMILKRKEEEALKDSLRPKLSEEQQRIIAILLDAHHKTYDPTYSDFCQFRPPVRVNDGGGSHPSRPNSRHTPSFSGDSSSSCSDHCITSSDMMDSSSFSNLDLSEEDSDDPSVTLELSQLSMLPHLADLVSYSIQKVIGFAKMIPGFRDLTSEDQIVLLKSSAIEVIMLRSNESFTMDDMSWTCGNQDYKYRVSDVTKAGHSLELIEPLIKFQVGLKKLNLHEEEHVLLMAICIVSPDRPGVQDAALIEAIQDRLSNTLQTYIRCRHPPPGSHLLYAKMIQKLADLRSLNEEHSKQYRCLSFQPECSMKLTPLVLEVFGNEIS
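Measured by FP: displacement of SRC2-3 coactivator peptide from VDR by library compounds, following a two-hour ambient incubation.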
Sfp PPTase inh – inhibitors of Bacillus subtilis Sfp phosphopantetheinyl transferase | AID 1490 | Q9F4F7 | hit rate 3.5% among 310,000 | Potency, µM, inactives show largest response in the series, negative = inhibition, most hits filed as inhibitors | Biochemical Sfp PPTase activity, qHTS;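 further: the enzyme is Sfp with the accession as filed and its product quenches rhodamine fluorescence; potency means the concentration at half of the fitted maximal effect; 0% = enzyme reaction without inhibitor and -100% = no enzyme wells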
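Compounds were incubated with enzyme (final 15 nM) for 15 min at room temperature before substrate addition started the reaction. Fluorescence at 525 nm excitation, 598 nm emission was recorded immediately and after 30 minutes.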
PLK1 PBD block – PLK1 (human) polo-box domain binding inhibition; hit rate 2.8% among 360,000; Potency, µM, for inactives: max response, negative = inhibition, usual class: inhibitors; P53350; Plk1 PBD binding of FITC phosphopeptide, fluorescence polarization; further: potency means the concentration at half of the fitted maximal effect; series mostly up to about 57 µM; on the % scale 0 is the no-effect control and ±100 the full control effect; nearly all actives have a fitted effect of over 65% in size
USP1-UAF1 confirm – validation of human USP1/UAF1 inhibitors | shares compounds with VDR inhibitor | Ub-Rhodamine cleavage, fluorescence kinetic read | Potency, µM (doses to about 114 µM), without a hit: at the top dose activity change, negative = inhibition, hits mostly inhibitors | hit rate 50% among 50
VDR confirm – confirmation of human vitamin D receptor inhibitors | VDR-coactivator inhibition assay, qHTS confirmation | Potency, µM, hits mostly inhibitors | shares compounds with VDR inhibitor | hit rate 89% among 840; further: potency means the concentration at half of the fitted maximal effect
VDR FP – blocks human VDR-coactivator binding in fluorescein assay. shares compounds with VDR inhibitor. VDR-coactivator binding, fluorescein fluorescence polarization. Potency, µM (titrated, usually from 57.1 µM), inactives show top-dose activity change, negative = inhibition, most hits filed as inhibitors. hit rate 48% among 840. AID 602200; further: potency means the concentration at half of the fitted maximal effect
VDR bla reporter – VDR (human) inhibition, cell-based beta-lactamase validation; shares compounds with VDR inhibitor; VDR beta-lactamase reporter cells, FRET ratio; cells co-treated with VDR agonist LG190178; Potency, µM (series often up to 46.1 µM), for inactives: at the highest dose activity change, negative = inhibition, most hits filed as inhibitors; hit rate 23% among 840; further: potency means the concentration at half of the fitted maximal effect; on the % scale 0 is the no-effect control and ±100 the full control effect
VDR viability – cell toxicity, VDR inhibitor hit counter-screen | shares compounds with VDR inhibitor | cytotoxicity counter-screen, cell viability, qHTS | Potency, µM (doses to about 48.3 µM), inactives show top-dose activity change, negative = cytotoxicity, actives largely listed as cytotoxic | hit rate 18% among 840 | AID 602204;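 further: potency means the concentration at half of the fitted maximal effect; plate controls were DMSO for no effect and high-concentration cycloheximide for full effect; nearly all actives have a fitted effect of over 75% in size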
IDH1 autofl – interferes with resorufin fluorescence in IDH1 counter-screen; Resorufin detection reagent fluorescence interference, cell-free; inhibition of signal, % at 51.2 µM; AID 623980; shares compounds with IDH1 R132H inh; 750 tested, under 10 active;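 further: 0% = wells with normal resorufin and full inhibition = wells lacking resorufin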
WT IDH1 inh – wild-type IDH1 (human) inhibition counterscreen. shares compounds with IDH1 R132H inh. WT IDH1 enzyme, NADPH diaphorase/resazurin fluorescence. Potency, µM (series often up to 115 µM), inactives show at the top dose activity change, negative = inhibition, hits mostly inhibitors. hit rate 9% among 750. AID 623995;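 further: potency means the concentration at half of the fitted maximal effect; 0% = full WT IDH1 enzyme control and full inhibition = no enzyme wells; nearly all actives have a fitted effect of over 55% in size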
Target sequence (O75874 whole entry, looked up): as the sequence (O75874 whole entry R132H, stated change not applied) above, with H132R counted along it
mIDH1 confirm – confirmation of human mutant IDH1 inhibitors. shares compounds with IDH1 R132H inh. IDH1 R132H enzyme, NADPH diaphorase/resazurin fluorescence. Potency, µM (doses to about 76.6 µM), inactives show at the highest dose activity change, negative = inhibition, actives largely listed as inhibitors. hit rate 83% among 750; further: potency means the concentration at half of the fitted maximal effect; nearly all actives have a fitted effect of over 50% in size
TbPYK confirm – Trypanosoma brucei pyruvate kinase inhibition, cherry-pick confirmation. shares compounds with PLK1 PBD block. AID 720569. Potency, µM (top dose mostly 76.9 µM), for inactives: at the highest dose activity change, negative = inhibition, usual class: inhibitors. hit rate 67% among 890. recombinant TbPYK, Kinase-Glo ATP luminescence; further: potency means the concentration at half of the fitted maximal effect; on the % scale 0 is the no-effect control and ±100 the full control effect; nearly all actives have a fitted effect of over 70% in size
TbPYK orthogonal – inhibits T. brucei pyruvate kinase in orthogonal ADP-Glo assay. Potency, µM (highest dose often 76.9 µM), without a hit: top-dose activity change, negative = inhibition, actives largely listed as inhibitors. recombinant TbPYK, ADP-Glo luminescence, 60 min. AID 720584. hit rate 62% among 890. shares compounds with PLK1 PBD block; further: potency means the concentration at half of the fitted maximal effect; on the % scale 0 is the no-effect control and ±100 the full control effect; nearly all actives have a fitted effect of over 75% in size
* marks the source's active call; other numbers are inactive results; ? = inconclusive; . = no result shown; [ ] = another dose, or the depositor's remark. Only some compounds are listed: those with a hit (about 5.2% of all), similar ones and a draw of the others. The call rests on the fitted dose curve; in most records, active means well fitted curve in the direction sought with a large enough effect; inconclusive means small, poorly fitted or top-dose-only effect, or another doubt; inactive means no such curve, though single readings can be large; an effect the other way counts as inactive or inconclusive.

SMILES | IDH1 R132H inh | rTrxR1 inhibitor | TrxR1 substrate | VDR inhibitor | Sfp PPTase inh | PLK1 PBD block | VDR confirm | VDR FP | VDR bla reporter | VDR viability | others
CCC(C)n1c(O)c(C=NC(C)c2ccccc2)c(=O)[nH]c1=S (stereo not given) | -0.9% | 1.0%[57.1 µM] | -8.2%[57.1 µM] | -1.1% | -4.1% | 1.7% | . | . | . | .
O=C(O)CCn1cc(C=C2C(=O)NC(=S)NC2=O)c(-c2ccccc2)n1 | 0.9% | ? | 4.6%[57.1 µM] | 10µM* | 14.1µM* | 2.67µM* | 21.2* | ? | 14.7% | 37.8% | TbPYK confirm=1.58µM*;TbPYK orthogonal=4.47µM*
CC1=CC2/C=C(\C)CCC(O)C(O)/C=C/C(=O)C23C(=O)NC(CC(C)C)C3C1C (stereo not given) | 4.2% | 15.8µM* | 12.1%[57.1 µM] | 22.4µM* | 15.8µM* | ? | 16.8* | ? | 7.31µM* | 14.6µM*
COc1ccc(OC)c(-n2c(O)c(/C=C3\C(C)=Nc4ccccc43)c(=O)[nH]c2=O)c1 | 1.0% | 4.9%[11.4 µM] | 2.9%[11.4 µM] | -1.4% | 4.8% | ? | . | . | . | .
O=C1NC(=O)N(CCc2ccc(F)cc2)C(=O)/C1=C/c1cccs1 | 22.9% | ? | -11.2% | 17.8µM* | 25.1µM* | 1.06µM* | 9.47* | ? | 18.9% | 6.8%
O=C1NC(=S)NC(=O)C1=Cc1cccn1-c1ccc(O)cc1 | 13.3% | 20µM* | 1.1% | 25.1µM* | 17.8µM* | 2.38µM* | 8.44* | ? | ? | ? | TbPYK confirm=7.08µM*;TbPYK orthogonal=15.8µM*
COc1ccc(/C=C2/C(=O)NC(=S)N(C3CC3)C2=O)cc1CN1C(=O)c2ccccc2C1=O | -2.6% | ? | -0.7% | 44.7µM* | 25.1µM* | 2.67µM* | 10.6* | 7.94µM* | 28.2% | ?
O=C1NC(=O)N(CCC2=CCCCC2)C(=O)/C1=C\c1cccs1 | 3.4% | 7.08µM* | 2.4% | 44.7µM* | 50.1µM* | 1.06µM* | 8.44* | ? | 4.4% | -27.6%
O=C1CCCC2[C@@H]3CCCN4CCC[C@@H](CN12)C34 (stereo not given in full) | . | . | . | 3.3% | -12.3% | . | . | . | . | .
CC(=O)OC[C@]12C[C@H](OC(=O)CC(C)C)C(C)=C[C@H]1O[C@H]1[C@H](O)[C@@H](OC(C)=O)[C@@]2(C)[C@]12CO2 | . | . | . | -5.9% | 10.1% | . | . | . | . | .
CCCC(Cn1cncn1)c1ccc(Cl)cc1Cl (stereo not given) | . | . | . | -10.1% | 6.9% | . | . | . | . | .
CN(C(=O)Cc1ccccc1)[C@H](CN1CCCC1)c1ccccc1 | . | . | . | -0.5% | -9.4% | . | . | . | . | .
COC(=O)CCC(=O)Nc1sc(Cc2ccccc2)c(C)c1C(N)=O | 0.0% | ? | -0.9% | 20µM* | 3.16µM* | 2.38µM* | ? | ? | -1.6% | 18.9%
COc1ccc2[nH]cc(CCN=C(N)N)c2c1 | -12.9% | 5.9%[57.1 µM] | 3.3%[57.1 µM] | 1.8% | 6.1% | -6.0% | . | . | . | .
COc1ccc([N+](=O)[O-])cc1CSc1ccccn1 | 1.7% | 27.6% | 0.9% | -25.9% | -29.2% | ? | . | . | . | .
COc1ccc2[nH]cc(C3=CCNCC3)c2c1 | . | . | . | -1.1% | 4.3% | . | . | . | . | . | USP1-UAF1 confirm=52.7µM*
CC1(C)C(C(Cl)Cl)C2(Cl)C(Cl)C(Cl)C1(Cl)C2(Cl)Cl (stereo not given) | . | . | . | -13.7% | -3.8% | . | . | . | . | .
COC(=O)C1=Nc2ccccc2/C1=C\c1c(O)n(-c2ccc(Br)cc2)c(=O)[nH]c1=O | -2.8% | ? | -7.5% | 79.4µM* | 44.7µM* | 1.68µM* | 21.2* | ? | 29.6% | -8.9%
CN1CC[C@]2(C)c3cc(O)ccc3N(C)[C@@H]12 | . | . | . | ? | -24.3% | . | . | . | . | . | USP1-UAF1 confirm=?
O=C1NO[C@@H]2CN[C@@H](C(=O)O)[C@H]12 | . | . | . | . | -2.4% | . | . | . | . | .
N#CC(C#N)=NNc1ccc(-n2ccc(C(F)(F)F)n2)cc1 | 32.9µM* | 20µM* | -5.8% | 20µM* | -3.7% | ? | 2.99* | ? | ? | ? | IDH1 autofl=3.3;WT IDH1 inh=79.4µM*;mIDH1 confirm=25.1µM*
